# Among all 7,400 compounds or so, about 4,100 (55%) were called active.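 How the source made its calls: active means inhibition of yeast growth at or above a set limit in either of two repeat tests at 20 µM; inactive means the rest.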 The set was probably picked from earlier hits. Only a sample is shown.
# Experiment: tim10-1 ts yeast growth inhibition, retested – single concentration, luminescence, S. cerevisiae, confirmation (AID 463213);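 further: tim10-1 mutant grown at permissive 25 °C to find synthetic lethal compounds; 0% = DMSO yeast wells and 100% = medium wells without yeast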
# Conditions: S. cerevisiae tim10-1 ts strain growth, BacTiter-Glo, 24 h; at 20 µM; active compounds read high
row,Compound,inhibition
1,CC(C)CCNC(=O)c1ccc2c(Cl)c3c(nc2c1)CCC3,35% (active)
2,COc1ccc(S(=O)(=O)Nc2ccc(O)c(Sc3nc4ccccc4s3)c2)cc1,37% (active)
3,Cc1ccc(N2C(=O)C(Cc3ccccc3)NC2=S)cc1 (stereo unspecified),16.7% (inactive)
4,COc1ccc(/C(N)=N/OC(=O)Cc2ccccc2)cc1,15.5% (inactive)
5,O=C1CSC(=S)N1c1ccc(Cl)c(Cl)c1,34.4% (active)
6,O=C(CSc1cccc2cccnc12)N/N=C/c1cccnc1,36% (active)
7,CCN1CCN(C(c2cccnc2)c2cc(Cl)c3cccnc3c2O)CC1 (stereo unspecified),34% (active)
8,CCOC(=O)c1c(-c2ccccc2)oc2ccc(OCC(=O)NN)cc12,15.6% (inactive)
9,COc1cc(NS(=O)(=O)c2ccc3ccccc3c2)c2ncccc2c1,27.8% (inactive)
10,O=C(Oc1ccc(-c2nc(-c3ccccn3)no2)cc1)c1ccccc1,30.3% (inactive)
11,COc1ccccc1-n1ccnc(SCC(=O)NC2CCCCC2)c1=O,11.8% (inactive)
12,CCSC1=C(C#N)C(=O)n2c1cc1c2CCCC1,52.3% (active)
13,Cc1ccc(Oc2nc(-c3ccccn3)nc3ccccc23)cc1,35.5% (active)
14,O=c1c(Cl)c(NCc2ccc(F)cc2Cl)cnn1C12CC3CC(CC(C3)C1)C2,44.2% (active)
15,COc1cccc(Cn2cnc3c([N+](=O)[O-])c(C)c(C)cc32)c1,25.6% (inactive)
16,CCOc1ccc(C(c2c(C)[nH][nH]c2=O)c2c(C)[nH][nH]c2=O)cc1OCC,36.1% (active)
17,Cc1ccc(C(=O)CCC(=O)N(C)CC(=O)Nc2c(Cl)cccc2Cl)cc1,-3% (inactive)
18,CC(C)NC(=O)/C(C#N)=C\c1ccc(N(C)C)c(Br)c1,46.5% (active)
19,Cc1ccc(-c2csc(NC(=O)C3=COCCO3)n2)cc1C,18.2% (inactive)
20,COc1ccc(/C(N)=N/OC(=O)CCCc2ccccc2)cc1,48.1% (active)
21,Cc1cc(C)nc(S/C=C/C(=O)c2ccccc2)n1,71% (active)
22,COc1ccccc1CNC(=O)c1ccc(SC)cc1OC,20.9% (inactive)
23,CSc1nnc(NC(=O)c2nc(S(=O)(=O)Cc3ccc(C)cc3)ncc2Cl)s1,-0.5% (inactive)
24,COC(=O)CCc1sc(Nc2ccc(Br)cc2)nc1-c1ccc(OC)cc1,19.9% (inactive)

row,Compound,inhibition
1,CSC1=N/C(=C\C=C\c2cccs2)C(=O)S1,51.9% (active)
2,O=[N+]([O-])c1ccc(N/N=C2/CCCCC2c2ccccn2)c([N+](=O)[O-])c1 (stereo unspecified),38.6% (active)
3,COc1ccc(CS(=O)/C(Cl)=C(/Cl)C(=O)Nc2ccc(OC)nc2)cc1 (stereo unspecified),34.8% (active)
4,Cc1nonc1C(=O)N/N=C/c1ccc(O)cc1,44.9% (active)
5,COCCNC(=O)/C(C#N)=C/c1cccc(OCc2ccccc2)c1,70.2% (active)
6,O=C(/C=C/c1ccc(Cl)c([N+](=O)[O-])c1)c1cccnc1,62% (active)
7,COc1cc([N+](=O)[O-])ccc1NC(=O)COC(=O)CCOc1ccc(C)cc1,63.3% (active)
8,C/C(=N/NC(=O)c1cc(Cl)ccc1O)C12CC3CC(CC(C3)C1)C2,34.1% (active)
9,O=C(COC(=O)CCOc1ccccc1)Nc1cc(S(=O)(=O)N2CCCCC2)ccc1Cl,30.2% (inactive)
10,NC(=O)c1sc2nc3c(c(-c4ccccc4)c2c1N)CCC3,19.1% (inactive)
11,Cc1nn2c(c1-c1ccccc1)N=C(c1ccco1)CC2c1ccccc1 (stereo unspecified),28.9% (inactive)
12,COc1ccc(/C=N/Nc2ncnc3sc4c(c23)CCCC4)cc1O,17.2% (inactive)
13,Nc1ccccc1SC(C[N+](=O)[O-])c1ccccc1 (stereo unspecified),47.1% (active)
14,Cc1cc(Br)ccc1NC(=O)c1sc2ncn(CC(=O)N3CCN(c4ccccn4)CC3)c(=O)c2c1C,-10.2% (inactive)
15,COc1ccc(-c2cc(C3CCN(c4ncccc4[N+](=O)[O-])CC3)[nH]n2)cc1,30.2% (inactive)
16,O=C1C=CC(=O)N1c1ccc(N2CCCCC2)cc1,92.6% (active)
17,O=C(Cc1ccc(Cl)c(Cl)c1)Nc1ccc(SC(F)F)cc1,35.9% (active)
18,CCc1nc2ccc(C(=O)N3CCN(c4cccc(Cl)c4)CC3)cc2nc1CC,24.6% (inactive)
19,COC(=O)c1cc(S(=O)(=O)N2CCN(c3cc(C)ccc3C)CC2)c[nH]1,17.7% (inactive)
20,S=C(NCc1ccc(Cl)cc1)NC12CC3CC(CC(C3)C1)C2,3.55% (inactive)
21,Cc1sc2ncnc(SCC(=O)Nc3ccc(CN4CCCC4)cc3)c2c1C,23.3% (inactive)
22,Cc1nonc1C1CCCN1C(=O)c1cc(COc2cccc(C(F)(F)F)c2)on1 (stereo unspecified),41.6% (active)
23,CS(=O)(=O)c1sc2nc(-c3ccccc3)cc(-c3ccccc3)c2c1N,33.8% (active)
24,Cc1cccc(C2c3[nH]c4ccccc4c3CCN2C(=O)c2cc(-c3cccn3C)n[nH]2)n1 (stereo unspecified),14.3% (inactive)

row,Compound,inhibition
1,CCOC(=O)Cc1csc(SCC(=O)NC(C)C23CC4CC(CC(C4)C2)C3)n1 (stereo unspecified),40.4% (active)
2,CCOC(=O)N1CCN(C(=O)c2cc3c(-c4ccc(Cl)cc4)nn(C)c3s2)CC1,22.4% (inactive)
3,COc1ccccc1C(=O)NC(=S)Nc1ccccc1N1CCCCC1,19.4% (inactive)
4,CCc1ccc(-c2cc3c(=O)n(CC(=O)NCCCN4CCN(Cc5ccccc5)CC4)nc(C)n3n2)cc1,-46.4% (inactive)
5,c1c2c(cc3sc(N4CCCCC4)nc13)OCCO2,27.8% (inactive)
6,Cc1cccc(/C(N)=N/OC(=O)c2ccccc2Cl)c1,50.9% (active)
7,COc1cccc(-c2cc3nc4c(c(N5CCC6(CC5)OCCO6)n3n2)CCCC4)c1,-1.05% (inactive)
8,Cc1ccccc1Nc1nnc(SCC(=O)c2cc3ccccc3o2)s1,33.8% (active)
9,O=C(NCCc1ccc(F)cc1)c1ccc(S(=O)(=O)N2CCCCC2)cc1,43.5% (active)
10,O=C(Cc1ncc(C(F)(F)F)cc1Cl)Nc1cccc(Br)c1,30.4% (inactive)
11,O=C1/C(=C\c2ccccc2Cl)SC(=S)N1CCC(=O)N1CCCc2ccccc21,27.6% (inactive)
12,CN(C(=O)CC(NC(=O)c1ccccc1)(c1ccccc1)c1ccccc1)c1ccccc1,31.1% (active)
13,COC(=O)c1c(NC(=O)COc2ccc(Cl)cc2Cl)sc2c1CC(C)(C)NC2(C)C,14.3% (inactive)
14,CCOC(=O)/C=C/c1ccc(C(F)(F)F)cc1S(=O)(=O)NC(C)(C)C,29.9% (inactive)
15,COc1ccc(-n2cc(-c3ccccc3)c3c(=S)nc[nH]c32)cc1,34.4% (active)
16,COc1ccc(C(=O)OCC(=O)c2cc(C)n(CC3CCCO3)c2C)cc1[N+](=O)[O-] (stereo unspecified),6% (inactive)
17,Cc1cc(C)c(S(=O)(=O)c2ccccc2)c(OC(=O)c2c(F)cccc2Cl)n1,41.5% (active)
18,Oc1c(CN2CCN(c3ccc(F)cc3)CC2)cc(Cl)c2cccnc12,32% (active)
19,Cc1cccc(OCCNC(=S)NC(=O)c2cccnc2)c1,27.1% (inactive)
20,COc1ccc2nc(/N=C(\N)NC(=O)Nc3ccccc3)nc(C)c2c1,51% (active)
21,Clc1ccccc1CSc1nnc(-c2ccco2)c(-c2ccco2)n1,27.3% (inactive)
22,O=C(c1cccc(C(=O)N2CCN(c3ccc(F)cc3)CC2)c1)N1CCN(c2ccc(F)cc2)CC1,27% (inactive)
23,CCOC(=O)C1Cn2c(nc3c(c2=O)C(C)(CC)Cc2ccccc2-3)S1 (stereo unspecified),10% (inactive)
24,O=C(/C=C/c1cccs1)c1cc(Cl)ccc1OC(=O)N1CCOCC1,48.5% (active)

row,Compound,inhibition
1,COc1ccc2nc(Nc3nc4cc5c(cc4s3)OCCO5)sc2c1,1.5% (inactive)
2,COc1ccc2c(c1)c(C(=O)N/N=C/c1cccs1)c(C)n2C,28.8% (inactive)
3,N/C(=N\OC(=O)CCc1ccccc1)c1ccc(Cl)cc1,57.7% (active)
4,ONC(=Nc1ccc(Cl)cc1)c1ccccc1Cl,31.5% (active)
5,CC(=NCc1ccco1)c1c(C(F)(F)F)[nH]n(-c2nc3ccccc3s2)c1=O,63.5% (active)
6,CCOC(=O)C1Sc2[nH]c(=O)sc2C(c2ccc(Cl)cc2)C1C(=O)OCC (stereo unspecified),33.5% (active)
7,O=C1[C@@H](c2ccccc2)[C@@H](c2ccccc2)N1c1cccnc1,66.5% (active)
8,Cc1ccc(Nc2nc(-c3ccc(O)cc3O)cs2)nc1,27.6% (active)
9,CCC(C)(C)n1nnnc1CN1CCN(c2nc3ccc(C)cc3cc2C#N)CC1,35.2% (active)
10,N/C(=N\OC(=O)CC1CCCCC1)c1ccccc1,47.9% (active)
11,N/C(Cc1ccc([N+](=O)[O-])cc1)=N\OC(=O)COc1ccc2ccccc2c1,74.3% (active)
12,CC1CCc2c(sc3nc4n(c(=O)c23)CCS4)C1 (stereo unspecified),37.5% (active)
13,Cc1ccc2c(c1)c1ncnc(N3CCc4ccccc4C3)c1n2C,22.1% (inactive)
14,COc1ccc(C(=O)NC(=S)NNC(=O)c2c(-c3ccccc3)noc2C)cc1,18.1% (inactive)
15,COc1ccc(Cn2c(-c3ccc(Cl)cc3)c[n+]3ccccc23)cc1,32.9% (active)
16,COC(C/C=C/C(=O)[C@@H](C)OCc1ccccc1)OC,43.7% (active)
17,CNC(=O)/C(C#N)=C/c1c(F)cccc1Cl,50.1% (active)
18,CC(=O)Cc1nsc(NC(=O)c2csc3c2CCCC3)n1,29.6% (inactive)
19,C/C(=N\NC(=S)NCc1ccccc1)C1CCCCC1,26.9% (inactive)
20,CCOC(=O)N1CCC(N2Cc3cccc(C(=O)Nc4c(C)cccc4CC)c3C2=O)CC1,16.6% (inactive)
21,O=C(Nc1nnc(-c2ccccc2)o1)c1cc(-c2cccs2)nc2ccccc12,13.9% (inactive)
22,COc1ccc(/C(C)=N/NC(=O)c2ccc3nc[nH]c3c2)cc1,-11.2% (inactive)
23,CN(C)N1C(N)=C(C#N)C(c2ccc(Br)cc2)C2=C1CCCC2=O (stereo unspecified),8.4% (inactive)
24,O=C(/C=C/c1ccccc1)c1ccccc1O,56.2% (active)

# — PubChem BioAssay AID463213 (Sanford-Burnham Center for Chemical Genomics, 2010)
